# Results reported in PubChem BioAssay AID1825 (The Scripps Research Institute Molecular Screening Center, 2009).
# Among all 290,000 compounds or so, about 2,300 (0.79%) were called active. No stated cut-off is given here; in the data, active means inhibition above about 22%; inactive means the rest. The full list was thinned out, with actives kept by preference.
# Test: cytotoxicity in IEC-6 intestinal epithelial cells, primary screen, cytotoxicity control for KLF5 inhibitor project, cell-based, luminescence (AID 1825);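 further: 0% = plate median of test compound wells and 100% = cytotoxic reference compound wells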
# Details: IEC-6 cytotoxicity, luminescence viability; at 5 µM; stronger effect = higher value
row,SMILES,inhibition
1,C[C@@H](NC(=O)[C@@H]1Cc2ccccc2CN1)C(=O)NC1CCCC1,0.2% (inactive)
2,Cc1cccc(OCc2ccc(C(=O)Nc3ccc(F)cc3)cc2)c1,0.7% (inactive)
3,CC(C)NC(=S)N1CCN(C(c2ccccc2)c2ccccc2)CC1,-1.6% (inactive)
4,Cc1onc(C(=O)NCc2ccc(F)cc2)c1[N+](=O)[O-],-2.3% (inactive)
5,Cc1ccc2cc(C)c(N3CCN(c4ccc(F)cc4)CC3)nc2c1,-5.5% (inactive)
6,COc1ccc(CCNc2nc(-c3cccc(NC(C)=O)c3)cs2)cc1OC,2.3% (inactive)
7,Cc1[nH]c2ccc(C(=O)N3CCN(C)CC3)cc2c1C,0.4% (inactive)
8,COc1cc(OC)nc(S(C)(=O)=O)n1,6.6% (inactive)
9,S=C(c1ccc(-c2ccccc2)o1)N1CCCCC1,1.6% (inactive)
10,CCOC(=O)c1c(C)[nH]c2c1-c1ccccc1C(=O)C2=O,43.3% (active)
11,CNC(=O)C1CCN(S(=O)(=O)c2c(C)noc2/C=C/c2cccc(C)c2)CC1,-7.8% (inactive)
12,COc1ccccc1Nc1ncnc2c1oc1ccccc12,-0.2% (inactive)
13,CC(C)OC(=O)CN1C(=O)C(=O)c2ccccc21,24.8% (active)
14,CSc1nc(N(C)NC(=O)c2cccc(C)c2)c2ccccc2n1,94.6% (active)
15,Clc1ccc(N/N=C/c2cccs2)nn1,-1.4% (inactive)
16,O=S(=O)(Cc1nnnn1-c1ccccc1)c1ccccc1,1.5% (inactive)
17,O=C1C(Cc2ccc(O)cc2)NC(=S)N1Cc1ccccc1 (stereo unspecified),-3.3% (inactive)
18,COc1cccc(OC)c1C(=O)Nc1c(C(=O)N2CCN(c3ccccn3)CC2)oc2ccccc12,0% (inactive)
19,COc1cccc(N2C(=O)CN(Cc3ccccc3)C2=S)c1,9.4% (inactive)
20,COc1cccc(CNC(=O)CCC2CCCN(C(=O)c3ccc(F)c(Cl)c3)C2)c1 (stereo unspecified),1.1% (inactive)
21,Cc1ccc(C)c(NC(=O)C2Cc3ccccc3CN2C(=O)OCc2ccccc2)c1 (stereo unspecified),-6.3% (inactive)

row,SMILES,inhibition
1,CNC[C@H](CC1CCCCC1)NC[C@H](NCCC1CCCC1)[C@H](C)O,36.1% (active)
2,Cc1ccc(CS(=O)(=O)c2ncc(Cl)c(C(=O)Nc3nnc(C)s3)n2)cc1,83.7% (active)
3,COc1cc2c(cc1OC)CN(C(=O)c1ccc(S(=O)(=O)N3CCCCCC3)cc1)CC2,0.2% (inactive)
4,COc1ccccc1/C=C1\SC(=O)N(CCC(=O)N(C)C2CCS(=O)(=O)C2)C1=O (stereo unspecified),-0.8% (inactive)
5,Cc1nc(Nc2ccc3c(c2)OCCO3)c2nnn(Cc3ccccc3Cl)c2n1,22.2% (active)
6,O=C(N/N=C/c1coc2ccccc2c1=O)c1cc2ccccc2o1,4.7% (inactive)
7,CC(=O)NCC(=O)NC1CCCc2c1cnn2-c1ccccc1F (stereo unspecified),-1.9% (inactive)
8,C=CCOC(=O)C1=C(C)NC(SCC(=O)OCC)=C(C#N)C1c1ccc(C)cc1 (stereo unspecified),0.1% (inactive)
9,CCN(CC)CCN1C(=O)C(=O)/C(=C(/O)c2cnn(-c3ccccc3)c2C)C1c1cccs1 (stereo unspecified),3.3% (inactive)
10,Cc1ccc(C)c(Cn2cnc3c(oc4ccccc43)c2=O)c1,19.8% (inactive)
11,COc1ccccc1-c1nnc(SCC(=O)Nc2ccccc2)o1,-0.6% (inactive)
12,Cc1ccccc1NCC(=O)N/N=C\c1ccc([N+](=O)[O-])s1,-4.9% (inactive)
13,Cc1nn(C(C)C(=O)NCCC2=CCCCC2)c(=O)c2nn(-c3ccccc3)c(C)c12 (stereo unspecified),-2.9% (inactive)
14,CC[C@H]1CN2CCc3cc(OC)c(OC)cc3[C@@H]2C[C@@H]1C[C@H]1NCCc2cc(OC)c(OC)cc21,98.9% (active)
15,Cc1ccc(N2CC(C(=O)NCCS(=O)(=O)N3CCN(c4ccccc4)CC3)CC2=O)cc1 (stereo unspecified),-4.2% (inactive)
16,O=C(COC(=O)c1cccs1)Nc1ccccc1Cl,-3.8% (inactive)
17,COc1cccc2sc(N(CCCN(C)C)C(=O)CCS(=O)(=O)c3ccccc3)nc12,50% (active)
18,CCOc1ccc2nc(Nc3nc4ccc(NC(C)=O)cc4s3)sc2c1,-2.2% (inactive)
19,COc1ccc(Nc2cc(=O)oc3ccccc23)cc1,46.4% (active)
20,COc1ccccc1CCNC(=O)c1c(C)nn(CC(C)C)c1Cl,-4.6% (inactive)
21,Cc1cc(C(C)(C)C)n2nc(C)c(-c3ccccc3)c2n1,0.2% (inactive)

row,SMILES,inhibition
1,COc1ccc2[nH]cc(/C=C(/C#N)S(=O)(=O)c3ccccc3)c2c1,-0.2% (inactive)
2,COC(=O)C(C)Sc1nc2c(c(=O)n(C)c(=O)n2C)n1Cc1cccc(C)c1 (stereo unspecified),-2.6% (inactive)
3,Cn1c(=O)oc2cc(S(=O)(=O)NCCC(=O)NCc3ccccc3Cl)ccc21,0.7% (inactive)
4,Cn1c(=O)[nH]c(=O)c2c1nc(N1CCN(C(c3ccccc3)c3ccccc3)CC1)n2CCO,-7.4% (inactive)
5,CCOc1ccccc1NC(=S)NC(=O)CCc1ccccc1,-2.9% (inactive)
6,COc1ccc(N2C(=O)C(Cc3ccccc3)NC2=S)cc1 (stereo unspecified),3.8% (inactive)
7,CCCCNC(=O)CCn1nc(-c2ccc(Cl)cc2)ccc1=O,-2.4% (inactive)
8,COc1ccc(N2CC(C(=O)N[C@@H](C)C(=O)N3CCCCC3)CC2=O)cc1 (stereo partly specified),4.5% (inactive)
9,CCOC(=O)c1cc(-c2nnc(-c3cc(OC)c(OC)c(OC)c3)o2)c(C)nc1C,-3.1% (inactive)
10,Cc1ccc(S(=O)(=O)N(C)C2(C)CCS(=O)(=O)C2)cc1 (stereo unspecified),-8.7% (inactive)
11,CC1C(=O)Nc2ccc(S(=O)(=O)N3CCN(c4ccccc4F)CC3)cc2NC1=O (stereo unspecified),1.5% (inactive)
12,C=Cc1ccc(C(=O)N2CCCC(CCC(=O)N3CCN(c4ccccn4)CC3)C2)cc1 (stereo unspecified),-8.1% (inactive)
13,Cc1[nH]n(-c2ccccc2)c(=O)c1/C=N/NC(=O)c1ccoc1C,1.8% (inactive)
14,COc1ccc(-c2cn(-c3ccc(OC)cc3)c(=S)[nH]2)cc1,-3.2% (inactive)
15,Cc1cccc(-n2ncc(Cl)c(Cl)c2=O)c1,97.5% (active)
16,CC(=O)Nc1c2c(nn1-c1cccc(C)c1)CSC2,2.5% (inactive)
17,COC(=O)Nc1nc2ccc(Sc3ccccc3)cc2[nH]1,81.4% (active)
18,Cc1cccc(Nc2nc(-c3ccccc3)cs2)n1,5.9% (inactive)
19,COc1ccc(Nc2nnc(C)c3ccccc23)cc1,-4% (inactive)
